Test [1] in a line: ATG_GRE_CIS: Attagene CIS-FACTORIAL HepG2 Assay for human Glucocorticoid Response Elements (GRE) (AID 2282947). The note with it: HepG2 GRE cis-reporter, Attagene multiplex mRNA; actives raise or lower the signal. The method, boiled down: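 Cells (HepG2) bearing transfected cis-promoter reporter transcription units were treated with chemical for 24 hours. Reporter mRNA was measured via RT-PCR with capillary electrophoresis, and activity was fitted in both directions relative to DMSO.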

Test [2] in a line: ATG_ISRE_CIS: Attagene CIS-FACTORIAL HepG2 Assay for human Interferon Regulatory Factor 1 (IRF1) binding to an Interferon-Stimulated Response Element (ISRE) (AID 2282948). The following applies: HepG2 ISRE cis-reporter (Attagene), mRNA transcription readout; actives raise or lower the signal. In short, it runs like this: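 Endogenous transcription factor activity read as reporter transcript abundance via RT-PCR and capillary electrophoresis. HepG2 cells transiently transfected, 24 h chemical exposure. Gain or loss fitted against DMSO baseline.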

The nature of test [3]: ATG_M_32_CIS: Attagene CIS-FACTORIAL HepG2 Assay for M32 Transcription Factor (Internal Marker) (AID 2282949).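 Further: background control marker of the multiplexed CIS panel rather than a real target.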 The following applies: HepG2 Attagene cis-factorial M32 reporter, mRNA; actives raise or lower the signal. The method, boiled down: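 HepG2 transfectants (cis-regulated reporter transcription units) dosed 24 h. Reporter mRNA by RT-PCR plus CE, analysed as gain or loss relative to DMSO.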

Test [4] is described as follows: ATG_M_06_CIS: Attagene CIS-FACTORIAL HepG2 Assay for M06 Transcription Factor (Internal Marker) (AID 2282950). The following applies: HepG2 Attagene CIS-FACTORIAL M06 internal marker reporter; actives raise or lower the signal. In short, it runs like this: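 Steps: transfect HepG2 with multiplexed cis-element reporter constructs; dose chemical 24 h; extract RNA with DNase treatment; reverse-transcribe, PCR-amplify, 6-FAM label, HpaI digest; separate fragments by capillary electrophoresis. Activity fitted both directions versus DMSO.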

For test [5], the target named is Hypoxia-inducible factor 1-alpha (Homo sapiens) (UniProt Q16665). In words: ATG_HIF1a_CIS: Attagene CIS-FACTORIAL HepG2 Assay for human Hypoxia Inducible Factor 1 (HIF1A) (AID 2282951). The note with it: HepG2 Attagene cis-factorial HIF1a reporter transcription; actives raise or lower the signal. The method, boiled down: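 HepG2, transient cis-reporter library, 24 h dosing. RNA → RT (oligo dT) → PCR → 6-FAM primer extension → HpaI → CE. Bidirectional curve fit vs DMSO.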
Chain of Hypoxia-inducible factor 1-alpha (Homo sapiens) (Q16665 whole entry, looked up): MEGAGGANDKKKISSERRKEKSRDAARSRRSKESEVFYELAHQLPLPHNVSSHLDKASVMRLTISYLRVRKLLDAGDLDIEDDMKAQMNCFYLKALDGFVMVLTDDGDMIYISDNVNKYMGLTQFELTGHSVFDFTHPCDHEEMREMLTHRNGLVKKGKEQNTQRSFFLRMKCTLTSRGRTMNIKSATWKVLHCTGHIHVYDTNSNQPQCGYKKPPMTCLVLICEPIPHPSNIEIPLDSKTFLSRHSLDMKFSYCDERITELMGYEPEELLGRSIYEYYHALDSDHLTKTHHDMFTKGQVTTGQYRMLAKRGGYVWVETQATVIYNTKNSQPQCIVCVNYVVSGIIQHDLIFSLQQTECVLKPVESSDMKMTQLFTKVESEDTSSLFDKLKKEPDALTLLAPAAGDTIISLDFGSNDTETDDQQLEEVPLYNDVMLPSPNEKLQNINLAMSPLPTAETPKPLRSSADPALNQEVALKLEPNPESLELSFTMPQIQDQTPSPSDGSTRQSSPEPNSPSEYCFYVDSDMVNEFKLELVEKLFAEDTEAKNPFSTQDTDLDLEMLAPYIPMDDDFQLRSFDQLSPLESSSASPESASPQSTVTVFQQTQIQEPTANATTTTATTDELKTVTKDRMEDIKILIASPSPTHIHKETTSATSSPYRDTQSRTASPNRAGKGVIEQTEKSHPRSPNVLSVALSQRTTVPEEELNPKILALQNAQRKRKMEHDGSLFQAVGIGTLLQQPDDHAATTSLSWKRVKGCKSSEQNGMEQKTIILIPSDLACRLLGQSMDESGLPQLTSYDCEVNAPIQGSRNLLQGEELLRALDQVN

Test [6] addresses Hepatocyte nuclear factor 6 (Homo sapiens) (UniProt Q9UBC0). Description: ATG_HNF6_CIS: Attagene CIS-FACTORIAL HepG2 Assay for human Hepatocyte Nuclear Factor 6 (HNF6) (AID 2282952). The following applies: HepG2 Attagene cis-factorial HNF6 reporter transcription; actives raise or lower the signal. The method, boiled down:
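Endogenous transcription factor activity in human HepG2 liver cells was captured through cis-regulated reporter constructs. After 24 h treatment, reporter mRNA was measured by RT-PCR with capillary electrophoresis, and activity was fitted in both directions relative to DMSO.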

Test [7] deals with Heat shock factor protein 1 (Homo sapiens) (UniProt Q00613). Description: ATG_HSE_CIS: Attagene CIS-FACTORIAL HepG2 Assay for human Heat Shock Transcription Factor 1 (HSE) (AID 2282953). The following applies: HepG2 HSE cis-reporter, Attagene RNA transcription; actives raise or lower the signal. The method, boiled down: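 Cells were transfected with cis-element-driven reporter constructs, dosed for 24 h, then total RNA was reverse-transcribed and reporter cDNA amplified, FAM-labelled and digested with HpaI. Fragments were resolved by capillary electrophoresis; gain or loss was fitted against DMSO.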
Chain of Heat shock factor protein 1 (Homo sapiens) (Q00613 whole entry, looked up, the tested form may be a part): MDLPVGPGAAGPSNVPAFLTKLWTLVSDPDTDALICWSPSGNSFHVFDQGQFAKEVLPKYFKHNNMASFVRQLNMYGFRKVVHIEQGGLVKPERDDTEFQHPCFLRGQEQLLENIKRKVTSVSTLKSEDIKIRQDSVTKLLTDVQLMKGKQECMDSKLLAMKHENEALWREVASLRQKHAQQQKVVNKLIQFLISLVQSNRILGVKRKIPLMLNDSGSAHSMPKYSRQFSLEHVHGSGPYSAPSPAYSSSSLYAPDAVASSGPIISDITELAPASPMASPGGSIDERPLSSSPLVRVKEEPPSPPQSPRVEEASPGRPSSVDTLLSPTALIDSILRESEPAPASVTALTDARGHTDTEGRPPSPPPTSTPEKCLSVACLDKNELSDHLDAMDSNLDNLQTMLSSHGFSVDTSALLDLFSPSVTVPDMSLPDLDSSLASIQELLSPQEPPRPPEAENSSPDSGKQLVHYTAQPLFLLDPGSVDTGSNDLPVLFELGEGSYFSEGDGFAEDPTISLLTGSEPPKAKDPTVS

Test [8] is described as follows: ATG_MRE_CIS: Attagene CIS-FACTORIAL HepG2 Assay for human Metal Responsive Element (MRE) (AID 2282954). The note with it: HepG2 MRE cis-reporter transcription, Attagene multiplex; actives raise or lower the signal. The method, boiled down:
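Cells were transfected with cis-promoter reporter transcription units, then dosed for 24 h. RNA was reverse-transcribed, amplified, fluorescently labelled and resolved by capillary electrophoresis, and activity was fitted in both directions relative to DMSO.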

The target of test [9] is Paired box protein Pax-6 (Homo sapiens) (UniProt P26367). In words: ATG_Pax6_CIS: Attagene CIS-FACTORIAL HepG2 Assay for human Paired Box 6 (PAX6) (AID 2282956). The note with it: HepG2 CIS-FACTORIAL PAX6 reporter transcription, RNA readout; actives raise or lower the signal. In short, it runs like this:
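Read-out is reporter transcript level, measured by RT-PCR with fluorescent primer extension and capillary electrophoresis after 24 h dosing of transfected HepG2 cells. Activity in either direction fitted relative to DMSO control.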

A short description of test [10]: ATG_PXRE_CIS: Attagene CIS-FACTORIAL HepG2 Assay for human Pregnane X Receptor Element (PXRE) (AID 2282957). The following applies: HepG2 Attagene CIS-FACTORIAL PXRE reporter, mRNA; actives raise or lower the signal. In short, it runs like this:
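Endogenous transcription factor activity in HepG2 was gauged through induction of reporter mRNA driven by a cis-regulating promoter element, sampled 24 h post-treatment. Activity was fitted in both directions against DMSO negative control.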

The nature of test [11]: ATG_RORE_CIS: Attagene CIS-FACTORIAL HepG2 Assay for human RAR-related Orphan Receptor Element (RORE) (AID 2282959). The note with it: HepG2 Attagene cis-factorial RORE reporter, mRNA; actives raise or lower the signal. The method, boiled down:
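Multiplexed reporter assay measuring mRNA induction from a cis promoter element in transiently transfected HepG2 cells after 24 h treatment. Detection via RT-PCR and capillary electrophoresis fluorescence; DMSO serves as baseline.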

Test [12] deals with Transcription factor Sp1 (Homo sapiens) (UniProt P08047). In words: ATG_Sp1_CIS: Attagene CIS-FACTORIAL HepG2 Assay for human Specificity Protein 1 (Sp1) (AID 2282961). The note with it: HepG2 Sp1 cis-reporter transcription, actives raise or lower the signal. The method, boiled down:
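Measures mRNA induction of an Sp1-linked reporter in HepG2 cells 24 h post-dosing. Multiplexed reporters read by RT-PCR and capillary electrophoresis; DMSO serves as negative control and baseline.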

A short description of test [13]: ATG_SREBP_CIS: Attagene CIS-FACTORIAL HepG2 Assay for human Sterol Regulatory Element Binding (SREBP) (AID 2282962). The note with it: HepG2 Attagene cis-factorial SREBP reporter, mRNA; actives raise or lower the signal. The method, boiled down:
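Endogenous SREBP activity read as cis-element-driven reporter transcript in transiently transfected HepG2, 24 h post-dosing; quantified via RT-PCR plus capillary electrophoresis of fluorescent fragments. Gain or loss of signal fitted relative to DMSO baseline.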

Test [14] is described as follows: ATG_TCF_b_cat_CIS: Attagene CIS-FACTORIAL HepG2 Assay for human T-Cell-Factor with beta-catenin (TCF/b-cat) (AID 2282965). The following applies: HepG2 TCF/beta-catenin cis-reporter transcription, actives raise or lower the signal. The method, boiled down:
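Using capillary electrophoresis as the read-out, labelled reporter cDNA fragments from transiently transfected HepG2 were sized and quantified. Exposure lasted 24 hours; activity in either direction was referenced to DMSO.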

A short description of test [15]: ATG_PBREM_CIS: Attagene CIS-FACTORIAL HepG2 Assay for human Phenobarbital-responsive Enhancer Module (PBREM) (AID 2282955). The note with it: HepG2 PBREM cis-reporter, Attagene multiplexed transcription; actives raise or lower the signal. In short, it runs like this: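 HepG2, transient MRTU transfection, 24 h dosing; RNA → oligo(dT) RT → PCR → 6-FAM extension → HpaI → CE. Bidirectional fit vs DMSO.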

Test [16] is described as follows: ATG_PPRE_CIS: Attagene CIS-FACTORIAL HepG2 Assay for human Peroxisome Proliferator-activated Response Element (PPRE) (AID 2282958). The note with it: HepG2 PPRE cis-element reporter, Attagene transcription factor profiling; actives raise or lower the signal. The method, boiled down:
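Transcript-level reporter induction in transfected HepG2 cells after 24 h chemical exposure, quantified by fluorescence from RT-PCR products separated by capillary electrophoresis.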

Test [17] in a line: ATG_Sox_CIS: Attagene CIS-FACTORIAL HepG2 Assay for human SRY-box transcription factor (SOX) (AID 2282960). The note with it: HepG2 Attagene cis-factorial SOX reporter, mRNA; actives raise or lower the signal. The method, boiled down: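 Cells were transfected with reporter constructs under cis-regulatory promoters, then exposed to chemicals for 24 h. Reporter transcripts were quantified by fluorescence after RT-PCR and capillary electrophoresis; activity was fitted in both directions against DMSO.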

In test [18] the target is Signal transducer and activator of transcription 3 (Homo sapiens) (UniProt P40763). Description: ATG_STAT3_CIS: Attagene CIS-FACTORIAL HepG2 Assay for human Signal Transducer and Activator of Transcription 3 (STAT3) (AID 2282963). The following applies: HepG2, Attagene cis-factorial STAT3 reporter transcription; actives raise or lower the signal. The method, boiled down:
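HepG2, MRTU-transfected, 24 h dosing. RNA → RT → PCR → FAM label → HpaI → CE. Bidirectional fit vs DMSO.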

The nature of test [19]: ATG_TA_CIS: Attagene CIS-FACTORIAL HepG2 Assay for human TA Basal Promoter (AID 2282964). The following applies: HepG2 Attagene CIS-factorial TA basal promoter reporter; actives raise or lower the signal. In short, it runs like this: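 Steps: transfect HepG2 with MRTUs; dose 24 h; isolate RNA, DNase-treat, reverse-transcribe; PCR and FAM-label reporter cDNA; digest with HpaI 2h at 37 C; run capillary electrophoresis. Activity fitted both directions against DMSO.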

Activity calls are given as the source filed them. How the source made its calls: active means hit-call score of the fitted dose curve at least 0.9, where 1 is the maximum; inactive means score below 0.9.

From PubChem BioAssay (EPA / NIEHS) come the findings set out here.

As a reminder, the AC50 is the concentration giving half of the maximal activity seen.

Chain of Signal transducer and activator of transcription 3 (Homo sapiens) (P40763 whole entry, looked up): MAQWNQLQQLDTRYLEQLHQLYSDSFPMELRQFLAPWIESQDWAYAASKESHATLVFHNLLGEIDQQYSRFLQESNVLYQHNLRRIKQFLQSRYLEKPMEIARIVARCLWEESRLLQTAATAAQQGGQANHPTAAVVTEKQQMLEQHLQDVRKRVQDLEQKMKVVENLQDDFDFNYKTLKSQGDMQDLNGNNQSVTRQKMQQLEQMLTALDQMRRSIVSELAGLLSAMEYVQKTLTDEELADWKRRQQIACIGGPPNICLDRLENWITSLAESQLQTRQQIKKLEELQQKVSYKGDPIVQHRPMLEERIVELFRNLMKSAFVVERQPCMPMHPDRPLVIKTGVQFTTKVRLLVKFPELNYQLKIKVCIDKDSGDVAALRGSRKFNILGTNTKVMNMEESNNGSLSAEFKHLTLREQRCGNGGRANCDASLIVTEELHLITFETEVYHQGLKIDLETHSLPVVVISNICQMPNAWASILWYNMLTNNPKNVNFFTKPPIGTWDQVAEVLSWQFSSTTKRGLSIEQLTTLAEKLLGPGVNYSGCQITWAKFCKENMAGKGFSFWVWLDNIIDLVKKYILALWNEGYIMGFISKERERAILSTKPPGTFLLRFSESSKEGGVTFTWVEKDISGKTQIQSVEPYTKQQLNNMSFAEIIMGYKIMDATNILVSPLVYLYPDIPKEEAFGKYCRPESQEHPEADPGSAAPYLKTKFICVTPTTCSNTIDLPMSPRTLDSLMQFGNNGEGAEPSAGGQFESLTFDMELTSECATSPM
Chain of Transcription factor Sp1 (Homo sapiens) (P08047 whole entry, looked up): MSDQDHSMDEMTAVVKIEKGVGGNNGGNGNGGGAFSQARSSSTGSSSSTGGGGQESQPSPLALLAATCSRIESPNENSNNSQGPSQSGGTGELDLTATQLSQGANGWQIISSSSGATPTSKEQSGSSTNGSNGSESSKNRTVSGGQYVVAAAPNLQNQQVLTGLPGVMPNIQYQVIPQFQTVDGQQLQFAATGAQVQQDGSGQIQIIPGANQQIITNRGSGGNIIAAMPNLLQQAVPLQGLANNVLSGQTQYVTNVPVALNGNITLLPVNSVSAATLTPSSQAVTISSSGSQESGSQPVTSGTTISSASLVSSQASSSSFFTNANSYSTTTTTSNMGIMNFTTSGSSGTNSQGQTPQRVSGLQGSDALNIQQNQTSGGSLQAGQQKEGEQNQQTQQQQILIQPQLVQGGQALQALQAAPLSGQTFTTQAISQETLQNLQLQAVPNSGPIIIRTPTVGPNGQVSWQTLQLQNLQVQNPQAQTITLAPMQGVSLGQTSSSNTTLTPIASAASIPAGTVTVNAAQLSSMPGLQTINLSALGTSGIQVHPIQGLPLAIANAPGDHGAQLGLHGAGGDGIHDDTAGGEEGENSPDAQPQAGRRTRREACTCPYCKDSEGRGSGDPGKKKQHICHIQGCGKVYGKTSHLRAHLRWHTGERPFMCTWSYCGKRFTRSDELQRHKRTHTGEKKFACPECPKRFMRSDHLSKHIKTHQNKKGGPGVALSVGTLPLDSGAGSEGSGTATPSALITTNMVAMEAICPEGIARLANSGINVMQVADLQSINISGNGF
Chain of Paired box protein Pax-6 (Homo sapiens) (P26367 whole entry, looked up): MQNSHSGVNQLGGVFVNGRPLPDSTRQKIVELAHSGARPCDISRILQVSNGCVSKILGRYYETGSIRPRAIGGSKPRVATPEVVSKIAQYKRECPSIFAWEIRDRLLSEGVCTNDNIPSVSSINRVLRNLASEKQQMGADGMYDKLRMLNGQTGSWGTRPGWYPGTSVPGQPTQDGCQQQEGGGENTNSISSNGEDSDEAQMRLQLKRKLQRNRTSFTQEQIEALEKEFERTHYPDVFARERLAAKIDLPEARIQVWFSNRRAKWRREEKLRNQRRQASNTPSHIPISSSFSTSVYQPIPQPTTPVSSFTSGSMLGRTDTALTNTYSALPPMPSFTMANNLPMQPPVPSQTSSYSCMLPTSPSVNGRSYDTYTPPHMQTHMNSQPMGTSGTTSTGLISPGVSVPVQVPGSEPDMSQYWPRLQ
Chain of Hepatocyte nuclear factor 6 (Homo sapiens) (Q9UBC0 whole entry, looked up): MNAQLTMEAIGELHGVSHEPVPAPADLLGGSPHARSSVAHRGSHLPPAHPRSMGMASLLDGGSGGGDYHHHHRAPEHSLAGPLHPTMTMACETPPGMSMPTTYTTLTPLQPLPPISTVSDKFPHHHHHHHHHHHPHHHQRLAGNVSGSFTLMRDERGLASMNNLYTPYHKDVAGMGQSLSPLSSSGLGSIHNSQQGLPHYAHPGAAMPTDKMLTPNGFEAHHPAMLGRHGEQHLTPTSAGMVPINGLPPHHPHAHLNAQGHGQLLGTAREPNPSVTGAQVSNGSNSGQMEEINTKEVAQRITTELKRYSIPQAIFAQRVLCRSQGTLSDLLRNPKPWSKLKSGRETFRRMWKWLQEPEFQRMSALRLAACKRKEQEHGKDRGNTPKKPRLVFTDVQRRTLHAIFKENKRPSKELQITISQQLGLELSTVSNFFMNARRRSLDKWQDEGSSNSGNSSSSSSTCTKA

Take `C=C(C)C1CC=C(C)C(=O)C1` (centres undefined): the outcome in test [1], in [2], in test [3], in test [4], in test [5] and in test [6] was inactive. The compound was called inactive in test [7], in test [8], in test [9], in [11], in [12] and in [13]. Further, in [14], the result was inactive. Besides, the AC50 in test [10] was 33.4 µM (active).

For the compound `C=C(C#N)C(=O)OCC`, the outcome in test [1], in [3], in [4], in test [6], in test [8] and in test [15] was inactive. The result in [9], in test [10], in [16], in [11], in [17] and in test [12] was inactive. In addition, the call in test [13], in [18] and in [19] was inactive. Also, the AC50 in test [2] was 169 µM (active); in test [7], 144 µM (active).

For `O=Cc1ccccc1S(=O)(=O)O`, the call in test [1], in test [2], in test [3], in [4], in test [5] and in [7] was inactive. The compound was classed as inactive in [8], in test [9], in test [10], in test [16], in test [11] and in test [12]. Besides, the outcome in test [13], in test [18], in test [19] and in [14] was inactive.

Turning to `CCc1ccc(O)cc1`, the result in [1], in test [2], in test [4], in [5], in test [6] and in test [7] was inactive. The outcome in test [8], in [15], in test [16], in [11], in test [17] and in [12] was inactive. Besides, the result in [13], in [18], in test [19] and in test [14] was inactive. Further, the AC50 in test [10] is 32.3 µM (active).

Turning to `CCCCCc1ccco1`, the call in [1], in test [2], in [3], in test [4], in test [5] and in [8] was inactive. Further, the outcome in [15], in [16], in [11], in [17], in test [12] and in test [13] was inactive. The call in test [18] and in test [19] was inactive. Moreover, the half-maximal activity concentration (AC50) is 115 µM (active) in [7], 4.15 µM (active) in test [10] and 70 µM (active) in [14].

Consider `[O-]n1ccccc1=S.[O-]n1ccccc1=S.[Zn+2]`, for which the call in test [1], in test [3], in test [5], in test [6], in [15] and in test [9] was inactive. Also, the compound was classed as inactive in test [10], in test [16], in test [11], in test [17], in [12] and in [13]. For the same compound, the outcome in test [18] and in test [19] was inactive. Besides, the values for the AC50 in test [2], in test [7] and in test [8] were 1.07 µM (active), 0.937 µM (active) and 0.923 µM (active), respectively.

In the case of `OCC#CCO`, the result in test [1], in test [2], in [3], in test [5], in test [6] and in [7] was inactive. Moreover, the result in test [8], in [9], in test [10], in [11], in test [17] and in test [12] was inactive. Besides, the result in test [13], in [18], in [19] and in [14] was inactive.
